The entries come from a sample that favours hits as a whole.
Tb PYK inh = inhibitors of Trypanosoma brucei pyruvate kinase. TbPYK enzyme, Kinase-Glo Plus ATP luminescence, 45 min. Potency, µM (titrated, usually from 76.8 µM), for the others: at the top dose activity, negative = inhibition, usual class: inhibitors. 410,000 tested, 0.12% active; further: potency means the concentration at half of the fitted maximal effect; on the % scale 0 is the no-effect control and ±100 the full control effect; nearly all actives have a fitted effect of over 50% in size
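Activity of T. brucei pyruvate kinase was followed by Kinase-Glo Plus luminescence after the enzyme reacted 45 min at room temperature with 130 uM ADP (final) and substrate. Test compounds were added before ADP at multiple concentrations.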
FBPA Giardia inh = Giardia lamblia aldolase inhibition | A8B2U2 | purified Giardia FBPA | Potency, µM (titrated, usually from 59.6 µM), inactives show at the highest dose activity, negative = inhibition, actives largely listed as inhibitors | 290,000 tested, 0.71% active | AID 2451; further: potency means the concentration at half of the fitted maximal effect; on the % scale 0 is the no-effect control and ±100 the full control effect; nearly all actives have a fitted effect of over 55% in size
Target sequence (A8B2U2 whole entry, looked up): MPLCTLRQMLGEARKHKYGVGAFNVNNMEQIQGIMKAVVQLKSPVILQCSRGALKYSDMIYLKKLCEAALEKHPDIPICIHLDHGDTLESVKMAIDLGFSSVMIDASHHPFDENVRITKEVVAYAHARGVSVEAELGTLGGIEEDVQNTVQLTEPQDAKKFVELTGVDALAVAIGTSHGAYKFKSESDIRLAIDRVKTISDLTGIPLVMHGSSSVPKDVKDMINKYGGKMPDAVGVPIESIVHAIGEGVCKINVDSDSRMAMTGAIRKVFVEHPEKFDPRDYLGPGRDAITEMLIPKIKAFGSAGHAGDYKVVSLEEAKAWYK
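Giardia FBPA (40 nM reagent) was preincubated 10 min at RT with compound (up to 57.5 uM final), then substrate plus GAPDH/TPI/NAD/arsenate coupling system with diaphorase/resazurin was added; resorufin fluorescence (525/598 nm) was read after 20 min.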
CHX counter = counter-screen hit for Shiga toxin inhibitors, cycloheximide. cell reporter, cycloheximide protein synthesis inhibition counterscreen. max response, %. 300,000 tested, 12% active; in the data active means max response mostly above about 13%, no sharp cut-off; inactive means mostly below about 14%; further: read at 38.3 µM for the half of the compounds with a filed dose; 0% is about no effect
RE007 growth inh = less growth of the S. pombe RE007 Vpr strain | S. pombe RE007 Vpr strain, BacTiter-Glo ATP luminescence, 24 h | Potency, µM (titrated, usually from 92.2 µM), for the others: at the top dose activity change, negative = less growth, most hits filed as inhibitors | 360,000 tested, 0.21% active; active means well fitted falling curve with a large enough effect; inconclusive means small, poorly fitted or top-dose-only effect; inactive means no such curve, though single readings can be large or run the other way; further: potency means the concentration at half of the fitted maximal effect; on the % scale 0 is the no-effect control and ±100 the full control effect; nearly all actives have a fitted effect of over 50% in size
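Fission yeast RE007 carrying one integrated HIV-1 vpr copy, seeded at OD 0.01 in PMG+AL medium with 23 nL pinned compound. Grown 24 h at 30 degrees; viability read by BacTiter-Glo luminescence after 5 min.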
LmPK inh = LmPK (Leishmania mexicana) enzyme inhibition; purified LmPK, Kinase-Glo ATP luminescence, 1 h; Potency, µM (titrated, usually from 57.5 µM), for the others: at the top dose activity change, negative = inhibition, usual class: inhibitors; AID 1721; Q27686; 290,000 tested, 0.37% active; further: potency means the concentration at half of the fitted maximal effect; on the % scale 0 is the no-effect control and ±100 the full control effect
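0.1 nM LmPK, 0.5 mM PEP, 0.1 mM ADP; 50 mM imidazole pH 7.2, 7 mM MgCl2, 50 mM KCl; 1 h RT. Kinase-Glo luminescence readout, normalized to no-enzyme (full inhibition) and uninhibited wells.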
Shiga toxin inh = inhibitors of Shiga toxin in Vero cells | Vero cells, Shiga toxin protein synthesis inhibition reporter | inhibition, % at 38.7 µM | 290,000 tested, 9.2% active | AID 2315; in the data active means inhibition mostly above about 28%, no sharp cut-off; inactive means mostly below about 43%; further: 0% is about no effect
An asterisk follows results filed as active; u = inconclusive; x = no result given; [ ] = dose if it differs, or a comment. Unless noted, the call rests on the fitted dose curve; in most records, active means well fitted curve in the direction sought with a large enough effect; inconclusive means small, poorly fitted or top-dose-only effect, or another doubt; inactive means no such curve, though single readings can be large; an effect the other way counts as inactive or inconclusive.

SMILES	Tb PYK inh	FBPA Giardia inh	CHX counter	RE007 growth inh	LmPK inh	Shiga toxin inh
O=C(Nc1ccc2oc(-c3ccccc3Cl)nc2c1)c1cncc(Br)c1	2.3%	1.7%	65.8*	-10.6%	0.1%	70.7*
COc1ccc(OC)c(NC(=O)N2CCCc3ccccc32)c1	4.1%	6.9%	24.9*	-14.1%	4.6%	30.5
CC(C)NC(=O)c1cc(-c2ccco2)on1	-19.3%	2.6%	32.4*	-4.2%	-6.2%	105.7*
COc1cc(CNCCO)ccc1OCCc1ccccc1	4.5%	10.0%	12.7*	21.8%	-1.5%	10.8
Oc1ccc(Nc2nc(-c3cccnc3)cs2)cc1	-10.8%	2.8%	38.3*	-9.4%	-17.4%	x
c1ccc2sc(NCC3CCCO3)nc2c1 (configuration not stated)	-3.2%	0.0%	38.4*	17.0%	u	133.9*
COc1ccc(/C=C/C(=O)Nc2ccccc2C(=O)NCC(c2ccc(OC)cc2)N(C)C)cc1 (configuration not stated)	2.2%	5.7%	10.0	-6.8%	-1.7%	39.5*
Cc1ccsc1-c1ccnc(-n2cccc2)n1	0.6%	7.3%	22.5*	-16.6%	-1.8%	51.6*
Cc1ccccc1C(=O)OCc1cc(=O)n2nc(C(C)C)sc2n1	-1.2%	x	x	x	x	x
CCn1c(O)c(C=C2N=c3ccccc3=N2)sc1=S	-5.7%	-0.1%	4.0	-1.8%	-4.6%	9.3
CC(C)(C)C(=O)OC/C(N)=N/OC(=O)c1ccc(Cl)cc1	1.8%	-4.4%	24.5*	-8.6%	-0.6%	58.4
CN(C)C(=O)c1ccc(-c2nccc(N(C)Cc3ccco3)n2)cc1	x	-12.9%	x	x	x	x
Cc1ccc(-n2nc(CO)c(C(=O)NC(C)CCCc3ccccc3)n2)cc1C (configuration not stated)	1.2%	x	x	x	x	x
O=C(O)c1ccc(Cn2nnc3sc4c(c3c2=O)CCCC4)cc1	-6.9%	u	41.3*	5.8%	0.5%	166.6*
CC(=O)Nc1ccc2c(c1)nc(C)n2-c1ccccc1	7.3%	-0.4%	12.6*	1.2%	5.1%	35.9
Cc1sc(NC(=S)NC(=O)c2ccccc2)c(C#N)c1C	-5.7%	x	x	5.5%	x	x
O=C(NC(=S)NCCO)c1cn(-c2ccccc2)nc1-c1ccccc1	3.5%	-2.0%	24.3	1.9%	1.7%	49.1*
COc1ccc(-c2cc(=O)c3c(O)cc(O)cc3o2)cc1	0.5%	5.1%	x	-0.7%[18.4 µM]	x	x
CCOc1ccc(-n2c(SCc3ccccc3)nc3c([nH]c4ccccc43)c2=O)cc1	1.9%	x	x	x	x	x
CC(C)(C)c1csc(NNC(=O)c2ccc(Br)cc2)n1	-8.3%	-12.0%	39.9*	u	6.7%[11.5 µM]	93.9*
CCOCCc1nn2c(=O)cc(CSCC(=O)Nc3ccc(OC)cc3)nc2s1	-0.3%	x	4.5	-2.2%	1.5%	-5.8
COc1ccccc1C1C2C(=O)N(c3ccccc3)C(=O)C2ON1c1ccccc1 (configuration not stated)	4.8%	-6.8%	3.0	-20.3%	7.7%	-18.5
COc1ccc(NC(=O)NCc2ccccn2)cc1OC	3.7%	-4.9%	0.5	-7.5%	-3.2%	12.3
O=C(Nc1ccc([N+](=O)[O-])cc1)Nc1ccc2c(c1)OCCO2	1.2%	-1.8%	55.0*	-0.8%	5.6%	128.8*
CCCc1cc(=O)[nH]c(SCc2nc(-c3ccc(C)cc3)no2)n1	-0.9%	x	x	x	x	x
SMILES	Tb PYK inh	FBPA Giardia inh	CHX counter	RE007 growth inh	LmPK inh	Shiga toxin inh
O=C(Cc1ccccc1)Nc1nnc(-c2ccco2)s1	-0.5%	-1.8%	33.8*	-2.9%	-3.4%	135.5*
Cc1noc(C)c1-c1ccc2ncnc(NCc3cccnc3)c2c1	x	8.2%	x	x	x	x
CNC(=O)CSc1ncnc2c1cnn2-c1ccccc1	0.0%	3.3%	35.0*	21.1%	-2.6%[11.5 µM]	69.2*
CCc1c(C(=O)Nc2ccc(OC)cc2)[nH]c(C)c1C(C)=O	1.3%	-7.2%	21.3*	0.9%	4.0%	28.9*
COc1ccc(-c2csc(N(C)C(=O)c3ccco3)n2)cc1	2.8%	18.7%	36.9*	-21.3%	-0.9%	x
CN(C)C1CCc2[nH]c3ccc(NC(=O)c4ccc(F)cc4)cc3c2C1 (configuration not stated)	x	-7.3%	-3.9	x	x	-1.1
Cc1ccc(NC(=O)CCN2C(=O)C3CCCCC3C2=O)c(O)c1 (configuration not stated)	-2.9%	x	x	15.7%	x	x
COc1ccc(C2=Nn3c(nnc3-c3ccccc3OC)SC2)cc1	x	x	-11.7	x	x	-2.5
O=C(Nc1ccc(NC(=O)c2ccccc2Cl)nc1)c1ccco1	-19.9%	4.2%	16.8*	-17.2%	-2.1%	69.0*
CSc1cccc(NC(=O)CN(C)S(=O)(=O)c2ccc3c(c2)CCCN3C(C)=O)c1	0.0%	x	x	x	x	x
Fc1ccc(Nc2ncncc2-c2ccoc2)cc1	x	-9.8%	x	x	x	x
C/C(=N\NC(=O)NC1CCCCC1)c1ccco1	-1.2%	0.6%	11.8*	-6.2%	-2.2%	22.9
c1ccc(Nc2nnc(-c3cccnc3)s2)cc1	-2.6%	9.5%	42.1*	4.3%	-3.2%	69.0*
COc1cccc2c1Oc1ncccc1N(C(=O)CCC(=O)NC(C)C)C2	1.8%	x	x	x	x	x
COc1cccc(C(=O)CCN[C@@H](C)[C@H](O)c2ccccc2)c1	-7.0%	x	x	x	x	x
COc1cc2c(cc1OC)-c1cc3cc(OC)c(OC)cc3c(=O)n1CC2	x	-6.6%	x	x	x	x
COc1cc(OC)cc(C(=O)N[C@H](C(=O)OCC(=O)c2ccc(F)cc2)C(C)C)c1	3.7%	-4.6%	8.9	-9.2%	4.2%	13.5
CC(C)(C)c1csc(NC(=O)c2ccccc2O)n1	-0.5%	u	32.1*	-5.1%	-9.2%	39.3*
CCCCC(=O)Nc1ccc(Cl)cn1	-3.6%	2.2%	13.7	-1.0%	0.7%	35.2
C[C@@H]1C(=O)O[C@@H]1[C@@H](C)CO[Si](c1ccccc1)(c1ccccc1)C(C)(C)C	x	-0.2%	0.7	x	x	2.4
Cc1onc(-c2ccccc2Cl)c1C(=O)OCC(=O)c1ccc2c(c1)OCCO2	0.3%	-3.0%	59.1*	-1.2%	1.4%	120.9*
O=c1cc(CN2CCc3ccccc32)nc2sccn12	-6.1%	-30.0%	0.4	0.7%	3.4%	-5.5
CC1(C)CC(=O)c2cnc(NC(=O)CCc3ccccc3)nc2C1	-0.4%	4.0%	0.3	3.3%	-7.0%	-4.1
CCOc1ccc(N/C=C/C(=O)c2ccc(OC)c(OC)c2)cc1	-1.2%	-8.1%	40.6*	-16.1%	0.8%	82.5*
Cc1cn2c(=O)cc(COC(=O)c3ccc(NC(=O)c4ccccc4C)cc3)nc2s1	0.5%	x	x	x	x	x
C/C(CCN1CCc2nc(-c3ccccc3)c(-c3ccccc3)cc2C1)=N\OC[C@@H](O)COCc1ccco1	x	-3.6%[12.9 µM]	x	x	x	x

Screens as filed in PubChem BioAssay.
